# Shown is part of a subset that was picked to be rich in the strongest signals.
# B1: FliC (Clostridium difficile) (protein)
# chain: MRVNTNVSALIANNQMGRNVNGQSKSMEKLSSGVRIKRAADDAAGLAISEKMRAQIKGLDQAGRNVQDGISVVQTAEGSLEETGNILQRMRTLSLQSANEINNTEEREKIADELTQLKDEIERISSSTEFNGKKLLDGTSSTIRLQVGASYGTNVSGTSNNNNEIKIQLVNTASIMASAGITTASIGSMKAGGTTGTDAAKTMVSSLDAALKSLNSSRAKLGAQQNRLESTQNNLNNTLENVTAAESRIRDTDVASEMVNLSKMNILVQASQSMLAQANQQPQGVLQLLG
# Assays:
# Test in all cases: glycan array binding signal (z-score within array); higher = stronger binding
# Details in all cases: glycan notation: IUPAC condensed, linker removed
# [1] = target: GalNAc(b1-3)Gal
# Method in brief: (§1)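 Glycan array binding is given as a within-array Z-score, which can be read as non-binding when negative. The arrays, 3228 of them, came from the Consortium for Functional Glycomics database and were retained only where the protein sequence was available. Z-scores were averaged across arrays of the same protein sequence at different concentrations or buffers and across linkers.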
# [2] = target: GalNAc6S(b1-4)GlcNAc
# Method in brief: as §1
# [3] = target: Glc(b1-6)Glc
# Method in brief: as §1
# [4] = target: GlcNAc(a1-4)Gal(b1-3)GlcNAc
# Method in brief: as §1
# [5] = target: GlcNAc(b1-2)Man(a1-3)[GlcNAc(b1-2)Man(a1-6)]Man(b1-4)GlcNAc(b1-4)[Fuc(a1-6)]GlcNAc
# Method in brief: as §1
# [6] = target: GlcNAc(b1-3)Gal(b1-4)GlcNAc(b1-2)[GlcNAc(b1-3)Gal(b1-4)GlcNAc(b1-6)]Man(a1-6)[GlcNAc(b1-3)Gal(b1-4)GlcNAc(b1-2)Man(a1-3)]Man(b1-4)GlcNAc(b1-4)GlcNAc
# Method in brief: as §1
# [7] = target: GlcNAc(b1-3)Gal(b1-4)GlcNAc(b1-3)Gal(b1-4)GlcNAc(b1-2)Man(a1-3)[GlcNAc(b1-3)Gal(b1-4)GlcNAc(b1-3)Gal(b1-4)GlcNAc(b1-2)Man(a1-6)]Man(b1-4)GlcNAc(b1-4)GlcNAc
# Method in brief: as §1
# [8] = target: GlcNAc(b1-3)Gal(b1-4)GlcNAc(b1-3)Gal(b1-4)GlcNAc(b1-3)Gal(b1-4)GlcNAc(b1-2)Man(a1-3)[GlcNAc(b1-3)Gal(b1-4)GlcNAc(b1-3)Gal(b1-4)GlcNAc(b1-3)Gal(b1-4)GlcNAc(b1-2)Man(a1-6)]Man(b1-4)GlcNAc(b1-4)[Fuc(a1-6)]GlcNAc
# Method in brief: as §1
# [9] = target: GlcNAc(b1-3)Gal(b1-4)GlcNAc(b1-3)Gal(b1-4)GlcNAc(b1-3)Gal(b1-4)GlcNAc(b1-3)Gal(b1-4)GlcNAc(b1-2)Man(a1-3)[GlcNAc(b1-3)Gal(b1-4)GlcNAc(b1-3)Gal(b1-4)GlcNAc(b1-3)Gal(b1-4)GlcNAc(b1-3)Gal(b1-4)GlcNAc(b1-2)Man(a1-6)]Man(b1-4)GlcNAc(b1-4)[Fuc(a1-6)]GlcNAc
# Method in brief: as §1
# [10] = target: GlcNAc(b1-3)[GlcNAc(b1-6)]Gal(b1-4)GlcNAc
# Method in brief: as §1
# [11] = target: GlcNAc(b1-6)GalNAc
# Method in brief: as §1
# [12] = target: GlcNAc6S(b1-3)Gal(b1-4)GlcNAc
# Method in brief: as §1
# [13] = target: Man(a1-2)Man(a1-6)[Man(a1-3)]Man(a1-6)[Man(a1-2)Man(a1-2)Man(a1-3)]Man
# Method in brief: as §1
# [14] = target: Man(a1-3)[Man(a1-6)]Man
# Method in brief: as §1
# [15] = target: Man(a1-3)[Man(a1-6)]Man(a1-6)[Man(a1-2)Man(a1-3)]Man(b1-4)GlcNAc(b1-4)GlcNAc
# Method in brief: as §1
# [16] = target: Neu5Ac(a2-3)Gal(b1-3)GlcNAc(b1-2)Man(a1-3)[GlcNAc(b1-4)][Neu5Ac(a2-3)Gal(b1-3)GlcNAc(b1-2)Man(a1-6)]Man(b1-4)GlcNAc(b1-4)GlcNAc
# Method in brief: as §1
# [17] = target: Neu5Ac(a2-3)Gal(b1-3)GlcNAc(b1-4)Gal(b1-4)Glc
# Method in brief: as §1
# [18] = target: Neu5Ac(a2-3)Gal(b1-3)[Neu5Ac(a2-6)]GlcNAc(b1-3)[Fuc(a1-3)[Gal(b1-4)]GlcNAc(b1-6)]Gal(b1-4)Glc
# Method in brief: as §1
# [19] = target: Neu5Ac(a2-3)Gal(b1-4)GlcNAc(b1-2)[Neu5Ac(a2-3)Gal(b1-4)GlcNAc(b1-6)]Man(a1-6)[Neu5Ac(a2-3)Gal(b1-4)GlcNAc(b1-2)Man(a1-3)]Man(b1-4)GlcNAc(b1-4)GlcNAc
# Method in brief: as §1
# [20] = target: Neu5Ac(a2-3)Gal(b1-4)GlcNAc(b1-3)Gal(b1-4)GlcNAc(b1-2)Man(a1-3)[Neu5Ac(a2-3)Gal(b1-4)GlcNAc(b1-3)Gal(b1-4)GlcNAc(b1-2)Man(a1-6)]Man(b1-4)GlcNAc(b1-4)GlcNAc
# Method in brief: as §1
# [21] = target: Neu5Ac(a2-3)Gal(b1-4)GlcNAc(b1-3)Gal(b1-4)GlcNAc(b1-3)Gal(b1-4)GlcNAc(b1-2)Man(a1-3)[Neu5Ac(a2-3)Gal(b1-4)GlcNAc(b1-3)Gal(b1-4)GlcNAc(b1-3)Gal(b1-4)GlcNAc(b1-2)Man(a1-6)]GalNAc
# Method in brief: as §1
# [22] = target: Neu5Ac(a2-3)Gal(b1-4)GlcNAc(b1-3)Gal(b1-4)GlcNAc(b1-3)GalNAc
# Method in brief: as §1
# [23] = target: Neu5Ac(a2-3)Gal6S(b1-4)[Fuc(a1-3)]GlcNAc
# Method in brief: as §1
# [24] = target: Neu5Ac(a2-6)Gal(b1-4)GlcNAc(b1-2)Man(a1-3)[Gal(b1-4)GlcNAc(b1-2)Man(a1-6)]Man(b1-4)GlcNAc(b1-4)GlcNAc
# Method in brief: as §1
# [25] = target: Neu5Ac(a2-6)Gal(b1-4)GlcNAc(b1-2)Man(a1-3)[GlcNAc(b1-2)Man(a1-6)]Man(b1-4)GlcNAc(b1-4)GlcNAc
# Method in brief: as §1
# [26] = target: Neu5Ac(a2-6)Gal(b1-4)GlcNAc(b1-3)Gal(b1-4)GlcNAc(b1-3)Gal(b1-4)GlcNAc(b1-2)Man(a1-3)[Neu5Ac(a2-6)Gal(b1-4)GlcNAc(b1-3)Gal(b1-4)GlcNAc(b1-3)Gal(b1-4)GlcNAc(b1-2)Man(a1-6)]GalNAc
# Method in brief: as §1
# [27] = target: Neu5Ac(a2-6)Gal(b1-4)GlcNAc(b1-6)[Gal(b1-3)GlcNAc(b1-3)]Gal(b1-4)Glc
# Method in brief: as §1
# [28] = target: Neu5Ac(a2-8)Neu5Ac
# Method in brief: as §1
# [29] = target: Neu5Ac(a2-8)Neu5Ac(a2-3)[GalNAc(b1-4)]Gal(b1-4)Glc
# Method in brief: as §1
binder,measurement,setting,value
B1,glycan array binding signal (z-score),[1],-0.175
same,glycan array binding signal (z-score),[2],0.047
same,glycan array binding signal (z-score),[3],1.72
same,glycan array binding signal (z-score),[4],0.947
same,glycan array binding signal (z-score),[5],0.458
same,glycan array binding signal (z-score),[6],3
same,glycan array binding signal (z-score),[7],0.372
same,glycan array binding signal (z-score),[8],-0.149
same,glycan array binding signal (z-score),[9],-0.369
same,glycan array binding signal (z-score),[10],-0.057
same,glycan array binding signal (z-score),[11],-0.08
same,glycan array binding signal (z-score),[12],0.071
same,glycan array binding signal (z-score),[13],0.153
same,glycan array binding signal (z-score),[14],-0.471
same,glycan array binding signal (z-score),[15],3.18
same,glycan array binding signal (z-score),[16],0.514
same,glycan array binding signal (z-score),[17],0.17
same,glycan array binding signal (z-score),[18],-0.645
same,glycan array binding signal (z-score),[19],-0.275
same,glycan array binding signal (z-score),[20],1.02
same,glycan array binding signal (z-score),[21],6.63
same,glycan array binding signal (z-score),[22],-0.31
same,glycan array binding signal (z-score),[23],-0.433
same,glycan array binding signal (z-score),[24],-0.515
same,glycan array binding signal (z-score),[25],0.511
same,glycan array binding signal (z-score),[26],2.32
same,glycan array binding signal (z-score),[27],-0.577
same,glycan array binding signal (z-score),[28],-0.234
same,glycan array binding signal (z-score),[29],-0.626

# Source: the supplement of paper PMC8728848
